# In publication PMC7862700, “An all-to-all approach to the identification of sequence-specific readers for epigenetic DNA modifications on cytosine”:
# Key:
# Experiment in all cases: DAPPL (digital affinity profiling via proximity ligation, sequencing); 10 mM Tris-HCl pH 7.5, 50 mM NaCl, 1 mM DTT, 4% glycerol, room temperature, 30 min; GST-TFs on glutathione beads, 16-mer random dsDNA library, 0.1% formaldehyde crosslink after washing; high values mean tight binding
# ELK3 = biological target: T1, ELK3 (Homo sapiens, UniProt P41970 1-407); conditions: protein: recombinant; tags: N-terminal GST; dsDNA, one strand shown
# T1 sequence: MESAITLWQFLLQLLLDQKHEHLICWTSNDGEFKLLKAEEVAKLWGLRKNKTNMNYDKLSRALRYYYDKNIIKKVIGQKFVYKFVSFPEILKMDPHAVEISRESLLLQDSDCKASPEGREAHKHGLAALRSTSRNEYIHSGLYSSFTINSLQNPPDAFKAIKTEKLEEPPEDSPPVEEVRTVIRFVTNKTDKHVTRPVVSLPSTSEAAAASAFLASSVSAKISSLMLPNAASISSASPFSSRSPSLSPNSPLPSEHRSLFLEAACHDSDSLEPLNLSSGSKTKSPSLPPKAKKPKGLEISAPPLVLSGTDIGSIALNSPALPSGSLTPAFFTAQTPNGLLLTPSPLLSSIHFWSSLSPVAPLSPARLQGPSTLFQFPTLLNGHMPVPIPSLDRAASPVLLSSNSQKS
# In short: (§1)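 Pools were built from human transcription factors expressed in yeast as GST fusions, captured on glutathione beads and DNA-barcoded, along with a tag-only sample. Incubation with 200 nmole of a 16-mer random double-stranded DNA library lasted 30 min at room temperature in Tris/NaCl/DTT/glycerol buffer, and was followed by washing, 0.1% formaldehyde crosslinking, proximity ligation, PCR amplification and Illumina NextSeq500 sequencing. Binding signal is the quotient of each hexamer's read frequency for a factor and its frequency for the tag-only sample.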
# HSF1 = HSF1 (Homo sapiens, UniProt Q00613 1-529); conditions: protein: recombinant; tags: N-terminal GST; chain copies: 3; dsDNA, one strand shown
# In short: as §1
# ELK4 = biological target: T2, ELK4 (Homo sapiens, UniProt P28324-2 1-405); conditions: protein: recombinant; tags: N-terminal GST; dsDNA, one strand shown
# T2 sequence: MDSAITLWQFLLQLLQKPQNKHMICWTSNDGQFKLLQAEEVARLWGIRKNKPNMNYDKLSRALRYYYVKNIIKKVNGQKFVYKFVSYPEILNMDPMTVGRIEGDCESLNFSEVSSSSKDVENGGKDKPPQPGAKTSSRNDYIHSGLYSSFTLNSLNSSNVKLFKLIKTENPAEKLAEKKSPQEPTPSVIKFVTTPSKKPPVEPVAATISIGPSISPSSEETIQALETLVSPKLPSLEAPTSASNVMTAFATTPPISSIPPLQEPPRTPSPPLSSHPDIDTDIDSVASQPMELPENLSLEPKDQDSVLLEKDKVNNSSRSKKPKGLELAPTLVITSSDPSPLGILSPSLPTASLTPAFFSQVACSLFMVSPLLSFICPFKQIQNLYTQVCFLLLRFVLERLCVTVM
# In short: as §1
# CRX = CRX (Homo sapiens, UniProt O43186 1-299); conditions: protein: recombinant; tags: N-terminal GST; dsDNA, one strand shown
# In short: as §1
# ELF5 = biological target: T3, ELF5 (Homo sapiens, UniProt Q9UKW6-2 1-255); conditions: protein: recombinant; tags: N-terminal GST; dsDNA, one strand shown
# T3 sequence: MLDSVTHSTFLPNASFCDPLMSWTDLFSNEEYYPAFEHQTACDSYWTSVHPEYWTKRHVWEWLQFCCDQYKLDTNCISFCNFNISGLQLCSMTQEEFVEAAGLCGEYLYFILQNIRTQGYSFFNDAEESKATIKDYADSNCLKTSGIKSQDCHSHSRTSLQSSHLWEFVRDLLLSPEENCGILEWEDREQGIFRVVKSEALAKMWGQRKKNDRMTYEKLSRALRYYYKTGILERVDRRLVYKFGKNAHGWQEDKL
# In short: as §1
# ELF4 = ELF4 (Homo sapiens, UniProt Q99607 1-663); conditions: protein: recombinant; tags: N-terminal GST; dsDNA, one strand shown
# In short: as §1
# SPIC = biological target: T4, SPIC (Homo sapiens, UniProt Q8N5J4 1-248); conditions: protein: recombinant; tags: N-terminal GST; dsDNA, one strand shown
# T4 sequence: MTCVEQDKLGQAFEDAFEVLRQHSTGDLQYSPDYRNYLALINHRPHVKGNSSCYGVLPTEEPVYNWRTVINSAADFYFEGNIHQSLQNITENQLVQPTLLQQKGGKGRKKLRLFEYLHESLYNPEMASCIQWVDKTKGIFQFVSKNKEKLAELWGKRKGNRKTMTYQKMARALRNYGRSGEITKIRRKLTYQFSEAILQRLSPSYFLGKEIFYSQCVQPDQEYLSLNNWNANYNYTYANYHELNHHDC
# In short: as §1
# GABPA = biological target: T5, GABPA (Homo sapiens, UniProt Q06546 1-454); conditions: protein: recombinant; tags: N-terminal GST; dsDNA, one strand shown
# T5 sequence: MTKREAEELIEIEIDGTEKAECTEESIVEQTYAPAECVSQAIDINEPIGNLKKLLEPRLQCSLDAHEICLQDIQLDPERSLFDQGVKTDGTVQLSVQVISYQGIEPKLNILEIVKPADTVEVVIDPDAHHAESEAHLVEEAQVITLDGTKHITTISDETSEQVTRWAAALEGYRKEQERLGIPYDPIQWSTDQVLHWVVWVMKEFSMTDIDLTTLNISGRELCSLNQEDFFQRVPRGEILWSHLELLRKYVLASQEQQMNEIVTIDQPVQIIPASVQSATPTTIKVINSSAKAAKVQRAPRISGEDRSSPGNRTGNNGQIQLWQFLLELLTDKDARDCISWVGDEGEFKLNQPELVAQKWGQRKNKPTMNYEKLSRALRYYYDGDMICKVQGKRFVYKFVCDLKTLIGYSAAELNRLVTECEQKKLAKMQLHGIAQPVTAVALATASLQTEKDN
# In short: as §1
# ETV1 = ETV1 (Homo sapiens, UniProt P50549 1-477); conditions: protein: recombinant; tags: N-terminal GST; dsDNA, one strand shown
# In short: as §1
# ERF = biological target: T6, ERF (Homo sapiens, UniProt P50548 1-548); conditions: protein: recombinant; tags: N-terminal GST; dsDNA, one strand shown
# T6 sequence: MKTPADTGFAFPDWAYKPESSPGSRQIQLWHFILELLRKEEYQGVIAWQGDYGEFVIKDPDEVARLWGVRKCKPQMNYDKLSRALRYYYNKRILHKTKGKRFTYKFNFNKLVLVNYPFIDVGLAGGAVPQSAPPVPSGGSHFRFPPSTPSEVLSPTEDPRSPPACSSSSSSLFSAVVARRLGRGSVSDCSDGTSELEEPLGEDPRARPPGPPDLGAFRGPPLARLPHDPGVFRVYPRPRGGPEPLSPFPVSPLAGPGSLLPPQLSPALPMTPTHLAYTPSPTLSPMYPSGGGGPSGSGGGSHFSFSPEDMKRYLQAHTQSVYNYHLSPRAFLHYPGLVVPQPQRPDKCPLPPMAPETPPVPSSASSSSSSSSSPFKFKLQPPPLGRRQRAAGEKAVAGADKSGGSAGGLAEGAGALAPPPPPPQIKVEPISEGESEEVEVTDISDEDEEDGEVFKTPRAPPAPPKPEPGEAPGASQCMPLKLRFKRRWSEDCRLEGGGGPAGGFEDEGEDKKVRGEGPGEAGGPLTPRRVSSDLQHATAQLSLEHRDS
# In short: as §1
# CRX, sequence (O43186 whole entry): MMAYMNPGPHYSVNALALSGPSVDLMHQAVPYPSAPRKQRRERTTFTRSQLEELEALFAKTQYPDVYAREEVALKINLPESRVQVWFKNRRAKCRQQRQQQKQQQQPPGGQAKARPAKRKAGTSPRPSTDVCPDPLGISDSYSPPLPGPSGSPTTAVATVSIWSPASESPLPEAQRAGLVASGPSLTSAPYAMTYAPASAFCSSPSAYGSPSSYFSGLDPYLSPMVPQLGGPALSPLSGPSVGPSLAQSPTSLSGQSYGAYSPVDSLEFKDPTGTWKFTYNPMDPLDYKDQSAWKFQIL
# HSF1, sequence (Q00613 whole entry): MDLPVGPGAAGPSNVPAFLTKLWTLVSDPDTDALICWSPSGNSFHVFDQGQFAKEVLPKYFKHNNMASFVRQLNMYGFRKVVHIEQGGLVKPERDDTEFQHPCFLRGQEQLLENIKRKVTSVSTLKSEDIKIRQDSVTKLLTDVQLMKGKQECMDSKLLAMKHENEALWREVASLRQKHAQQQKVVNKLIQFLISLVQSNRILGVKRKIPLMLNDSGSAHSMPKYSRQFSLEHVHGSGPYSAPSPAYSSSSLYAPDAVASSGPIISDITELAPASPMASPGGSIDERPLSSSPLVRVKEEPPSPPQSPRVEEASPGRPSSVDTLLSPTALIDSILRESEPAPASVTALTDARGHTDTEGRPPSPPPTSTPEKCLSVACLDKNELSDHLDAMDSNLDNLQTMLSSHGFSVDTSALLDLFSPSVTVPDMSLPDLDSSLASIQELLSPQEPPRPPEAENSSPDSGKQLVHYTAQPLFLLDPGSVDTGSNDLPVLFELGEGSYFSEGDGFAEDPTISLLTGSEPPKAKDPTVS
# ELF4, sequence (Q99607 whole entry): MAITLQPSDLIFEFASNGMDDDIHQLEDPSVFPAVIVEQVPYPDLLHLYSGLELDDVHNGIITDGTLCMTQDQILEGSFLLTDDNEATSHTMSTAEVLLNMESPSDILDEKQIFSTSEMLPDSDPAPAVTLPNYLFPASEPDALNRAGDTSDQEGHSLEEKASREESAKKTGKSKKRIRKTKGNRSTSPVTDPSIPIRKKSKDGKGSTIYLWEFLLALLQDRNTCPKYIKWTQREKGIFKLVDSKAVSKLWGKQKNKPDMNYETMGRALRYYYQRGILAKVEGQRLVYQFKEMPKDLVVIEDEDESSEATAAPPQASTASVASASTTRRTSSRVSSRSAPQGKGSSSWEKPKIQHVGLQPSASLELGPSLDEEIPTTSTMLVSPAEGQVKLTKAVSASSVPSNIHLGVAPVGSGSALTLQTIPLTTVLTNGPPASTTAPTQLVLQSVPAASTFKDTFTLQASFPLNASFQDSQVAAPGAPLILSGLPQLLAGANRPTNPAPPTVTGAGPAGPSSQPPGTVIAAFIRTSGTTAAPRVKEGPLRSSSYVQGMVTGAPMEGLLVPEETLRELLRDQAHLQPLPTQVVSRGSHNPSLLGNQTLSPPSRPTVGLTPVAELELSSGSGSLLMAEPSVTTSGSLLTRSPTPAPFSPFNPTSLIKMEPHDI
# ETV1, sequence (P50549 whole entry): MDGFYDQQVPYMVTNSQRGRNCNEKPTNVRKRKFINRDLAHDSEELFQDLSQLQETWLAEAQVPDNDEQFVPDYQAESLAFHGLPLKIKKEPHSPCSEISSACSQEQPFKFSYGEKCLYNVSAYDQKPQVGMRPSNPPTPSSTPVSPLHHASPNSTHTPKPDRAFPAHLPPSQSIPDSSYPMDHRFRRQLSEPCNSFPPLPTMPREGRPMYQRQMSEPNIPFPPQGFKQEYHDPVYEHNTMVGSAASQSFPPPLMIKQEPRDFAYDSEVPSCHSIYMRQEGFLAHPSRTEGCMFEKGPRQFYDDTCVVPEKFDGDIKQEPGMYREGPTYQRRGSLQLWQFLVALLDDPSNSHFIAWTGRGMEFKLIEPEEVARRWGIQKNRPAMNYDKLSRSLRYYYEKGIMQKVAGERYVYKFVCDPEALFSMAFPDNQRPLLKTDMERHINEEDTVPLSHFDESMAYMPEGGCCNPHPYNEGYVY
sequence,measurement,setting,value
AGATAT,binding signal,ELK3,"1 fold enrichment (6-mer frequency, TF over GST control)"
same,binding signal,HSF1,"1.1 fold enrichment (6-mer frequency, TF over GST control)"
same,binding signal,ELK4,"1.04 fold enrichment (6-mer frequency, TF over GST control)"
same,binding signal,CRX,"1.06 fold enrichment (6-mer frequency, TF over GST control)"
same,binding signal,ELF5,"1.06 fold enrichment (6-mer frequency, TF over GST control)"
TCAGAA,binding signal,HSF1,"1.26 fold enrichment (6-mer frequency, TF over GST control)"
same,binding signal,ELF4,"1 fold enrichment (6-mer frequency, TF over GST control)"
same,binding signal,CRX,"1.12 fold enrichment (6-mer frequency, TF over GST control)"
AGAACT,binding signal,HSF1,"1.63 fold enrichment (6-mer frequency, TF over GST control)"
same,binding signal,SPIC,"1.03 fold enrichment (6-mer frequency, TF over GST control)"
same,binding signal,CRX,"1.02 fold enrichment (6-mer frequency, TF over GST control)"
TAGCGC,binding signal,GABPA,"1.01 fold enrichment (6-mer frequency, TF over GST control)"
same,binding signal,HSF1,"1.02 fold enrichment (6-mer frequency, TF over GST control)"
same,binding signal,ELF4,"1.01 fold enrichment (6-mer frequency, TF over GST control)"
same,binding signal,CRX,"1.03 fold enrichment (6-mer frequency, TF over GST control)"
same,binding signal,ETV1,"1.07 fold enrichment (6-mer frequency, TF over GST control)"
same,binding signal,ERF,"1.03 fold enrichment (6-mer frequency, TF over GST control)"
